Assay outcomes as filed in PubChem BioAssay.
12-LOX inh: blocks human arachidonate 12S-lipoxygenase; AID 1671190; P18054; Potency, µM (titrated, usually from 108 µM), for inactives: top-dose activity change, negative = inhibition, most hits filed as inhibitors; 580,000 compounds, 1.1% hits; purified 12hLO, xylenol orange hydroperoxide absorbance; further: on the % scale 0 is the no-effect control and ±100 the full control effect
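Purified human 12hLO at 150 nM in 25 mM Hepes, 0.01% Triton X-100, pH 7.0, preincubated 15 min at room temperature with compound. Reaction started with 40 uM arachidonic acid, 30 min at room temperature. Hydroperoxide measured by Fe-xylenol orange, 573/405 nm absorbance ratio.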
BAZ2B inh: blocks human BAZ2B | Q9UIF8 | AlphaScreen BAZ2B-H3K14Ac peptide displacement | Potency, µM (doses to about 114 µM), for the others: at the highest dose activity change, negative = inhibition, usual class: inhibitors | 360,000 compounds, 4.4% hits | AID 504333; further: on the % scale 0 is the no-effect control and ±100 the full control effect; nearly all actives have a fitted effect of over 60% in size
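Protein-peptide AlphaScreen: BAZ2B 50 nM, b-H3K14Ac 50 nM, 1x PBS pH 7.4 + 0.01% Tween-20. Preincubation 30 min RT; cpd 30 min RT (top 110 uM); beads 20 min RT, light-protected.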
Sfp PPTase inh: Sfp phosphopantetheinyl transferase inhibition; Q9F4F7; Biochemical Sfp PPTase activity, qHTS; Potency, µM, for the others: largest response in the series, negative = inhibition, hits mostly inhibitors; 310,000 compounds, 3.5% hits; AID 1490;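 further: the enzyme is Sfp with the accession as filed and its product quenches rhodamine fluorescence; 0% = enzyme reaction without inhibitor and -100% = no enzyme wells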
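Fluorescence-quenching assay: 15 nM Sfp-PPTase preincubated 15 min at room temperature with compound, then 5 uM rhodamine-CoA and 12.5 uM BHQ-2-labelled YbbR peptide added. Fluorescence (ex 525/em 598 nm) read at start and after 30 min; difference gives rate.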
JMJD2A Tudor inh: JMJD2A Tudor domain (human) inhibition; O75164; AlphaScreen JMJD2A-Tudor / H3K4me3 peptide binding; Potency, µM (doses to about 114 µM), without a hit: top-dose activity change, negative = inhibition, usual class: inhibitors; 390,000 compounds, 4.4% hits; AID 504339; further: on the % scale 0 is the no-effect control and ±100 the full control effect; nearly all actives have a fitted effect of over 50% in size
Target sequence (O75164 whole entry, looked up, the tested form may be a part): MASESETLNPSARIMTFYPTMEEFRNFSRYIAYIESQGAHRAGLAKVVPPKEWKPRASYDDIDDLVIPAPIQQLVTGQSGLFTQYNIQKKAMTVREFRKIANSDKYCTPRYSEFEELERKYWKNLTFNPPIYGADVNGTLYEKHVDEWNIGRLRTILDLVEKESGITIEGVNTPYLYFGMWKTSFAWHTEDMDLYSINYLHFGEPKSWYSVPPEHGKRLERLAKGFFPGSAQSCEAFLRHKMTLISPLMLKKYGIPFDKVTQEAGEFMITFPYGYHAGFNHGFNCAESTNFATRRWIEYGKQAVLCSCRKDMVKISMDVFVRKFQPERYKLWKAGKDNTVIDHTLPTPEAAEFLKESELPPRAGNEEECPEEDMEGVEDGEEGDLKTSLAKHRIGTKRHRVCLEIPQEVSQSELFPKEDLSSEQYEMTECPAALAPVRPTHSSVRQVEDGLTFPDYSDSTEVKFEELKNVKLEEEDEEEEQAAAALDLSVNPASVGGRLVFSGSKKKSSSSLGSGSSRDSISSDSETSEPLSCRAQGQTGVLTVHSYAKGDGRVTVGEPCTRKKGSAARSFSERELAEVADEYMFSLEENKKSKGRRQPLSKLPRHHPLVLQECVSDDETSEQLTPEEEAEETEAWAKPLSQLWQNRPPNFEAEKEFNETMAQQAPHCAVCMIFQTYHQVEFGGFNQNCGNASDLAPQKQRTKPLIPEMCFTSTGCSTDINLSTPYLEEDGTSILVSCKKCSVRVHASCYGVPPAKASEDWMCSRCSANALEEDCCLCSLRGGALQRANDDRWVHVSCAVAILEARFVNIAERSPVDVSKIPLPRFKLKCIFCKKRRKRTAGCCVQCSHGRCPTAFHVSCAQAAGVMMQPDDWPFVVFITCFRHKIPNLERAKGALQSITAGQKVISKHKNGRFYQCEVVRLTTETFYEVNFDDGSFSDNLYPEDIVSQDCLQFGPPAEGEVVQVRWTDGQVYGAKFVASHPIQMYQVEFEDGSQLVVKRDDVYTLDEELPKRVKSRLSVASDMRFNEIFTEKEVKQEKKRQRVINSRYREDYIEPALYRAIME
HP1b chromo inh: inhibitors of HP1-beta chromodomain binding to methylated histone tails | P83916 | AlphaScreen HP1-beta / biotin-H3K9me3 peptide binding | Potency, µM (doses to about 114 µM), for inactives: at the top dose activity change, negative = inhibition, actives largely listed as inhibitors | 390,000 compounds, 0.56% hits | AID 540317; further: nearly all actives have a fitted effect of over 70% in size
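AlphaScreen: HP1-beta (50 nM) preformed 30 min with biotin-H3(1-18)K9me3 peptide (50 nM) in PBS pH 7.4, 0.01% Tween-20. Compound added for 30 min at RT, then streptavidin donor/nickel chelate acceptor beads (10 ug/mL) for 30 min.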
G9a block: blocks human histone lysine methyltransferase G9a | Q96KQ7 | G9a H3K9 monomethylation, AlphaScreen, 2 h | Potency, µM (top dose mostly 102 µM), for inactives: at the highest dose activity, negative = inhibition, usual class: inhibitors | 350,000 compounds, 8.8% hits | AID 504332; further: on the % scale 0 is the no-effect control and ±100 the full control effect; nearly all actives have a fitted effect of over 75% in size
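Enzyme 20 nM + cpd, 15 min RT; add b-H3K9 pep 500 nM / SAM 20 uM; 2 h RT; anti-H3K9me1 Ab 0.5 ug/mL + SA donor / anti-rabbit acceptor beads 20 ug/mL each, 10 min; AlphaScreen read.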
* = called active by the depositor; ? = inconclusive; · = no result shown; [ ] = remark or other dose. Only some compounds are listed: those with a hit (about 8.7% of all), similar ones and a draw of the others. The call rests on the fitted dose curve; in most records, active means well fitted curve in the direction sought with a large enough effect; inconclusive means small, poorly fitted or top-dose-only effect, or another doubt; inactive means no such curve, though single readings can be large; an effect the other way counts as inactive or inconclusive. Potency means the concentration at half of the fitted maximal effect.

SMILES | 12-LOX inh | BAZ2B inh | Sfp PPTase inh | JMJD2A Tudor inh | HP1b chromo inh | G9a block
Cc1nc(SCC(N)=O)c(C#N)c(C)c1C | 436.9% | 2.7% | 6.7% | -11.1% | 49.5% | -3.4%
NC(=S)Cc1nc2n(n1)Cc1ccccc1-2 | ? | -22.8% | 56.2µM* | 25.1µM* | -13.8% | 3.98µM*
CC1CCN(CCCCOc2ccc(F)cc2)CC1 | · | ? | -8.3% | 3.16µM* | ? | ?
Cc1cc(-n2c(C)cc(C(=O)CN3C(=O)NC4(CCCCCC4)C3=O)c2C)no1 | 15.9% | ? | 7.9% | -21.0% | 7.4% | 18.1%[2.33 µM]
COc1ccc(CNC(=O)Cn2ncn3c(cc4ccccc43)c2=O)cc1 | 0.0% | 8.8% | -18.2% | -12.7% | 36.9% | ·
O=C(CCCN1C(=O)/C(=C/c2ccc(F)cc2)SC1=S)NCCCn1ccnc1 | ? | 22.4µM* | -2.9% | ? | ? | ?
Cc1nc2c(ccc3c(C)c(C)[nH]c32)s1 | 28.2µM* | · | · | · | · | ·
O=C(N/N=C/C=C\c1ccco1)c1cccs1 | ? | 44.7µM* | 22.4µM* | -23.1% | 7.1% | ?
C=CCN1CCc2cc(O)c(O)cc2C(c2ccccc2)C1 (stereo unspecified) | ? | -5.5% | · | -24.5% | 9.8% | 10µM*
CC(Nn1cnnc1)c1cc(Cl)ccc1O (stereo unspecified) | -1.9% | -13.3% | 21.0% | -9.7% | 29.0% | -4.4%
O=C(N[C@@H](C(=O)NCc1cccnc1)c1ccccc1)C(c1ccccc1)c1ccccc1 | -17.5% | · | · | · | · | ·
COc1cc(CC(=O)N2CCN(C(=O)c3ccc4ccccc4c3)CC2)cc(OC)c1OC | 20.7% | · | · | · | · | ·
O=C(O)c1ccc(NC(=O)c2cccc(N3C(=O)C4C5CCC(C5)C4C3=O)c2)cc1 (stereo unspecified) | -7.5% | 2.1% | 31.5% | 3.8% | 28.4% | 17.5%
Cc1ccc(N2CC(C(=O)OCC(=O)c3c(N)n(CC(C)C)c(=O)n(C)c3=O)CC2=O)cc1 (stereo unspecified) | -1.3% | 22.7% | · | -9.5% | 18.1% | 10.0%[2.33 µM]
CCOC(=O)CCc1c(C)nc(SCCN2CCCC2)c(C#N)c1C | 0.0% | -17.5% | -3.9% | -9.2%[57.1 µM] | 50.6% | 39.8µM*
COc1ccc(N2CCN(C(=O)CCS(=O)(=O)c3ccc(C)cc3)CC2)cc1 | -7.6% | ? | 4.1% | -27.9% | -12.4% | 50.1µM*
Cc1ccc(NCCCn2ccc(NC(=O)OCc3ccccc3)nc2=O)cc1C | 15.7% | · | · | 56.2µM* | ? | ·
N#CC1=C2SCC(O)(c3ccccc3)N2C(=O)CC1c1cccs1 (stereo unspecified) | -17.6% | ? | 17.8µM* | -28.8% | -4.9% | 50.1µM*
O=C(CN1CCCC1)N/N=C/c1ccc(-c2cccc(Cl)c2)o1 | 28.0% | -35.7%[57.1 µM] | -17.6% | ? | -0.5% | -34.7%[59 µM]
CCN(Cc1cnn(CC)c1)C(=O)C1COc2ccccc2C1 (stereo unspecified) | 5.9% | · | · | · | · | ·
Cc1cc(C)cc(NC(=O)CCn2c(=O)n(C)c3ccccc32)c1 | 35.9% | · | · | · | · | ·
CCNc1ccnc(NC2CCCc3c2cnn3-c2ccc(C)c(C)c2)n1 (stereo unspecified) | -5.0% | · | · | · | · | ·
Cn1c(SCC(=O)Nc2ccc(N3CCOCC3)cc2)nnc1C1CC1 | -3.6% | -5.5% | · | 1.4% | 37.9% | ?
Cc1ccc(NC(=O)c2ccc3ncsc3c2)cc1S(=O)(=O)N(C)C | ? | 56.2µM* | 56.2µM* | · | · | ?
CCOC(=O)N1CCC(N2C(=O)c3ccccc3C2Nc2ccc3c(c2)OCCO3)CC1 (stereo unspecified) | 239.6% | ? | 21.5% | ? | -5.8% | 50.1µM*
Nc1nc(=S)n(-c2ccccc2)[nH]1 | ? | ? | 28.2µM* | 3.55µM* | ? | 10µM*
